Only some compounds are listed: those with a hit (about 4.7% of all), similar ones and a draw of the others.
tim23-1 inh – inhibits growth of tim23-1 mutant yeast | S. cerevisiae tim23-1 growth, BacTiter-Glo luminescence, 24 h | inhibition, % at 20 µM | 330,000 compounds, 1.3% hits | AID 463212;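 active = growth inhibition of the mutant yeast at or above 50%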;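 also: temperature-sensitive mutant grown at 25 °C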
tim10-1 inh – growth inhibitors of tim10-1 mutant yeast; S. cerevisiae tim10-1 ts strain growth, BacTiter-Glo, 24 h; 330,000 compounds, 2.2% hits; inhibition, % at 20 µM;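 active = inhibition of at least 40%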;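 also: mutant grown at 25 °C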
PfHsp90 set2 – growth inhibition of yeast expressing Plasmodium Hsp90 | AID 504621 | inhibition, % at 9.4 µM | 310,000 compounds, 0.32% hits | S. cerevisiae expressing PfHsp90, BacTiter-Glo ATP, 48 h; yeast lacking PDR1 and PDR3 efflux regulators;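 active = every replicate shows inhibition above about 80%, whatever the replicate mean, limit read from the data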
SKKanGAS inh – SKKanGAS growth inhibition; inhibition, % at 7.5 µM; S. pyogenes SKKanGAS, kanamycin growth, BacTiter-Glo, 6 h; 300,000 compounds, 1.3% hits;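 active = mean replicate score, as percent of positive control median, at least 50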;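 also: strain carries kanamycin resistance gene driven by streptokinase promoter and grows in 40 µg/ml kanamycin; loss of luminescence reflects streptokinase promoter inhibition or plain growth inhibition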
Calb FLC – C. albicans growth modulation with fluconazole; growth inhibition, % (concentration not given with the values); 300,000 compounds, 0.57% hits; C. albicans CaCi-2 (fluconazole-resistant clinical isolate) + fluconazole, Alamar Blue growth, 48 h;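 active = growth inhibition above about 58% in most replicates, limit read from the data, passing the limit was not always enough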;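 also: all wells also contain fluconazole at 8 µg/ml as a sub-toxic cotreatment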
TIM10 inh – growth inhibitors of TIM10 yeast strain | 330,000 compounds, 1.4% hits | S. cerevisiae TIM10 strain growth, BacTiter-Glo luminescence, 24 h | inhibition, % at 10 µM;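 active = inhibition of 40% or more at the single tested concentration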;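 also: wild-type TIM10 isogenic control strain grown at permissive 25 °C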
tim10-1 conf – tim10-1 yeast growth inhibition, confirmed; shares compounds with tim10-1 inh; inhibition, % at 20 µM; 7,400 compounds, 56% hits; S. cerevisiae tim10-1 ts strain growth, BacTiter-Glo, 24 h; AID 463213;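 active = inhibition of yeast growth at or above a set limit in either of two repeat tests at 20 µM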;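 also: tim10-1 mutant grown at permissive 25 °C to find synthetic lethal compounds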
TIM10 conf – confirmation of TIM10 yeast growth inhibitors; shares compounds with TIM10 inh; S. cerevisiae tim10 strain growth, BacTiter-Glo luminescence, 24 h; inhibition, % at 10 µM; 4,600 compounds, 63% hits; AID 463215;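 active = inhibition of yeast growth at or above a set limit in either of two replicates at 10 µM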; also: this counterscreen used the strain with wild-type TIM10
tim23-1 conf – confirmation of tim23-1 mutant yeast growth inhibitors | inhibition, % at 20 µM | shares compounds with tim23-1 inh | AID 463218 | 4,400 compounds, 83% hits | S. cerevisiae tim23-1 growth, BacTiter-Glo luminescence, 24 h;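 active = inhibition above about 39% in either of two replicate wells at 20 µM, limit read from the data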;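 also: temperature-sensitive tim23-1 mutant grown at 25 °C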
Large screens that a line does not name were inactive (follow-up assays come after a bar, where shown).

Cc1ccc(S(=O)(=O)N/N=C2/CC(c3ccccc3)Oc3ccccc32)cc1[N+](=O)[O-] (stereo not drawn)	none
O=c1c(Br)c(Br)cnn1-c1ccccc1	none (no result: tim23-1 inh, tim10-1 inh, SKKanGAS inh, Calb FLC, TIM10 inh)
CCOC(=O)N/N=C/c1c(C)nn(-c2cccc(C(F)(F)F)c2)c1Cl	tim23-1 inh 58.0, tim10-1 inh 47.4 | tim10-1 conf 35.5 | tim23-1 conf 60.2
CCCN1C(=O)C(=O)c2cc(C)ccc21	none (no result: SKKanGAS inh, Calb FLC)
COc1ccc(NS(=O)(=O)c2cc(NC(=O)CCc3ccccc3)ccc2N2CCOCC2)cc1	none (no result: tim23-1 inh, tim10-1 inh, SKKanGAS inh, Calb FLC, TIM10 inh)
Cc1ccc(S(=O)(=O)c2ccc([N+](=O)[O-])cn2)cc1	tim23-1 inh 75, tim10-1 inh 73, PfHsp90 set2 95, TIM10 inh 73 | tim10-1 conf 68 | TIM10 conf 70 | tim23-1 conf 75
CCSc1ncc(/C=N/Nc2ccc(Cl)cc2)n1C	tim23-1 inh 70, tim10-1 inh 46 (no result: PfHsp90 set2) | tim10-1 conf inactive | tim23-1 conf 63
CCc1nc2ccccc2n1CCc1ccccc1	none
Cc1sc(NC(=O)CSc2n[nH]c(N)n2)c(C#N)c1C	none (no result: tim23-1 inh, tim10-1 inh, SKKanGAS inh, Calb FLC, TIM10 inh)
Cc1ccc(S(=O)(=O)NCc2ccco2)cc1C	none
CCc1ccc2oc(-c3cc(N)ccc3Cl)nc2c1	tim23-1 inh 56, tim10-1 inh 44, TIM10 inh 50 | tim10-1 conf inactive | TIM10 conf inactive | tim23-1 conf 47
CCOc1ccc(NC(=S)NCCCc2ccccc2)cc1	none (no result: PfHsp90 set2)
O=C1/C(=C/c2ccncc2)SC(=S)N1N1CCOCC1	tim23-1 inh 69, tim10-1 inh 56, TIM10 inh 58 | tim10-1 conf 50 | TIM10 conf 55 | tim23-1 conf 48
Cc1cc(=O)oc2c(C(=O)/C=C\c3cccs3)c(O)ccc12	tim23-1 inh 73, tim10-1 inh 54, TIM10 inh 56 | tim10-1 conf 79 | TIM10 conf 64 | tim23-1 conf 66
O=C(c1cn(-c2ccccc2)nc1-c1cccc(Br)c1)N1CCOCC1	none
CC(Nc1ccc(Cl)cc1)c1cc(Cl)ccc1O (stereo not drawn)	tim23-1 inh 64, tim10-1 inh 66 | tim10-1 conf 58 | tim23-1 conf 52
CN1CCN(C(=O)c2cc(COc3c(F)cccc3F)on2)CC1c1ccccc1 (stereo not drawn)	tim23-1 inh 63, tim10-1 inh 42, PfHsp90 set2 110, TIM10 inh 52 | tim10-1 conf inactive | TIM10 conf 53 | tim23-1 conf 50
COc1ccccc1NC(=O)c1ccc([N+](=O)[O-])o1	tim23-1 inh 79, tim10-1 inh 66, TIM10 inh 47 (no result: PfHsp90 set2) | tim10-1 conf 56 | TIM10 conf 46 | tim23-1 conf 72
CCOC(=O)C1=C(Cc2ccc(F)cc2)C(=O)c2ccccc2C1=O	tim23-1 inh 65.7, tim10-1 inh 56.6, TIM10 inh 63.7 | tim10-1 conf 67.5 | TIM10 conf 56.8 | tim23-1 conf 70.9
CCN(CC(=O)Nc1ccc(S(=O)(=O)N2CCCCC2)cc1)Cc1ccccc1	none (no result: PfHsp90 set2)
Cc1cc(NC(=O)CSc2nc(-c3cccs3)nc3ccccc23)no1	none (no result: SKKanGAS inh, Calb FLC)
NS(=O)(=O)c1ccc(Sc2ccc3ccccc3c2)nc1	none
CNc1nc(N)c([N+](=O)[O-])c(N2CCCCCC2)n1	none
COc1ccc(O)c(C(=O)CC(=O)c2ccc(F)cc2)c1	none
Cc1cn(CC(=O)NCC(C)c2ccccc2)c(=O)[nH]c1=O (stereo not drawn)	none (no result: tim23-1 inh, tim10-1 inh, SKKanGAS inh, Calb FLC, TIM10 inh)
O=C(N/N=C\c1ccc([N+](=O)[O-])s1)c1cncc(Br)c1	tim23-1 inh 68.7, tim10-1 inh 45.3, Calb FLC 107.6, TIM10 inh 54.6 | tim10-1 conf 34.8 | TIM10 conf 51.3 | tim23-1 conf 69.1
COc1cc(Br)cc(CNc2ccc(F)c([N+](=O)[O-])c2)c1O	tim23-1 inh 54, tim10-1 inh 55, TIM10 inh 44 | tim10-1 conf 33 | TIM10 conf 40 | tim23-1 conf 56
CCN(CC)c1ccc2nc3ccc(N)cc3[n+](-c3ccccc3)c2c1	tim23-1 inh 59, tim10-1 inh 57 (no result: SKKanGAS inh, Calb FLC) | tim10-1 conf 43 | tim23-1 conf 57
CC(C)(C)C(=O)OC/C(N)=N/OC(=O)c1ccc(Cl)c(Cl)c1	tim23-1 inh 84, tim10-1 inh 63, TIM10 inh 77 | tim10-1 conf 42 | TIM10 conf 86 | tim23-1 conf 69
CCOC(=O)c1c2c(n(C)c1C)C(=O)C(=O)c1ccc(Br)cc1-2	tim23-1 inh 56.4, tim10-1 inh 57.2, SKKanGAS inh 58.9, TIM10 inh 65.6 (no result: PfHsp90 set2) | tim10-1 conf inactive | TIM10 conf 44.5 | tim23-1 conf 46.8
O=C(/C=C\c1ccccc1OC(=O)c1ccccc1F)c1cc2ccccc2o1	tim23-1 inh 58.7, tim10-1 inh 54.7, TIM10 inh 48.5 | tim10-1 conf 34.5 | TIM10 conf inactive | tim23-1 conf 49.9
Nc1cccc2c1C(=O)N(C(=O)/C=C/c1ccc(F)cc1)C2=O	tim23-1 inh 74.2, tim10-1 inh 58.8, TIM10 inh 49.3 | tim10-1 conf 60.8 | TIM10 conf 47.0 | tim23-1 conf 86.1
c1ccc(-c2nc3nonc3nc2-c2ccccc2)cc1	tim23-1 inh 61, tim10-1 inh 80, TIM10 inh 64 | tim10-1 conf 72 | TIM10 conf 57 | tim23-1 conf 84
C=CCNC(=O)C(C#N)c1nc2ccccc2nc1N1CCN(Cc2ccccc2)CC1 (stereo not drawn)	none
O=c1cnn(-c2ccccc2)c(-c2ccccc2)c1	tim23-1 inh 65, tim10-1 inh 54, TIM10 inh 76 | tim10-1 conf 62 | TIM10 conf 64 | tim23-1 conf 70
COc1ccc(-c2csc(NC(=O)CSCC(=O)Nc3cc(C)on3)n2)cc1	none (no result: SKKanGAS inh, Calb FLC)
CCn1nc(C)cc1C(=O)n1nc(C)c(Sc2ncccn2)c1C	none
Nc1cccc2c1C(=O)N(C(=O)c1ccco1)C2=O	none
CC12CCC(=O)N1C(C(=O)Nc1nc(-c3cc(F)ccc3F)cs1)CS2 (stereo not drawn)	none
CC(=O)C(c1ccccc1)C(c1ccccc1)C(C)[N+](=O)[O-] (stereo not drawn)	none
CC(C)CN1CCC(=O)N(CCN=[N+]=[N-])CC1	none
COc1cccc(C(=O)Oc2c(CN3CCOCC3)cc(Cl)c3cccnc23)c1	tim23-1 inh 51, tim10-1 inh 43, Calb FLC 104, TIM10 inh 44 (no result: PfHsp90 set2) | tim10-1 conf 34 | TIM10 conf inactive | tim23-1 conf 48
COc1ccc(N2C(=O)C(Cl)=C(Oc3cccc(OC)c3)C2=O)cc1	tim23-1 inh 53, tim10-1 inh 72, TIM10 inh 75 (no result: SKKanGAS inh, Calb FLC) | tim10-1 conf 57 | TIM10 conf 82 | tim23-1 conf inactive
Cc1onc(-c2ccccc2)c1C(=O)NCCc1ccncc1	none

Screens (PubChem)
